Each structure is given as a SMILES string. Active and inactive are the calls of the source. Unless noted, how the calls were made is not given here.

A short description of assay [1]: HepG2 liver cancer cell viability effects, profiling panel, resazurin fluorescence, 24 h, PK04 Diversity Set (AID 1172). Further: test concentration not given here. The settings on record: higher = more signal.
A short description of assay [2]: basal S. cerevisiae growth modulation, no modifier, primary screen, OD600, strain BY4716, 24 h, basal condition (AID 1173). The settings on record: OD600, 24 h, higher = more signal, called active from +8 up or from −8 down.
The nature of assay [3]: MM1S myeloma cell viability, profiling panel, resazurin fluorescence, basal, 24 h, PK04 Diversity Set (AID 1174).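 Further: MM1S multiple myeloma cell line; test concentration not given here.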 The settings on record: higher = more signal, called active from +8 up or from −8 down. In general terms: Alamar Blue is a resazurin reagent that responds to reducing activity.
Assay [4] addresses Dihydroorotate dehydrogenase (quinone), mitochondrial (Plasmodium falciparum (isolate 3D7)) (UniProt Q08210). The experiment in a line: PfDHODH enzyme inhibitors, primary screen, biochemical, C-terminal His tag, absorbance 600 nm (AID 1175).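 Further: recombinant parasite enzyme with a five histidine tag at its C terminus; test concentration not given here.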 The settings on record: DCIP absorbance 600 nm, higher = more signal, called active from +8 up or from −8 down.
Assay [5] in a line: P. aeruginosa biofilm formation inhibitors, primary screen, strain PAO1, LB-PBS medium, absorbance 600 nm (AID 1176). Further: test concentration not given here. The following applies: P. aeruginosa PAO1 growth/biofilm, A600, 12 h; higher = more signal.
The nature of assay [6]: S. cerevisiae RM11-1a growth modifiers, primary screen, strain RM11-1a, OD600, basal, 24 h (AID 1177).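 Further: cultures grown under basal conditions with no added stressor; test concentration not given here.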 The following applies: OD600, 24 h, higher = more signal, called active from +8 up or from −8 down.
Assay [7] in a line: E. coli acrAB mutant growth effects, primary screen, E. coli filamentation inducers, strain DRC39, OD650, 24 h (AID 1178).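 Further: growth measured as culture turbidity by optical density at 650 nm; test concentration not given here.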 The settings on record: higher = more signal, called active from +8 up or from −8 down.
Assay [8] in a line: E. coli acrAB mutant growth effects, primary screen, E. coli filamentation inducers, strain DRC39, OD650, 48 h (AID 1179).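 Further: screen aims at cell division blockers that make cells filament.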 The following applies: E. coli DRC39 delta-acrAB growth, higher = more signal, called active from +8 up or from −8 down.
Assay [9] is described as follows: RPMI8226 myeloma cell viability, profiling panel, resazurin fluorescence, basal, 24 h, PK04 Diversity Set (AID 1180).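 Further: RPMI8826 multiple myeloma cell line at 5000 cells per well; test concentration not given here.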 The settings on record: higher = more signal.
In assay [10] the target is E3 ubiquitin-protein ligase XIAP (Homo sapiens) (UniProt P98170). The assay can be described thus: XIAP binders, primary screen, biophysical, small-molecule microarray, fluorescence 635 nm (AID 1181).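 Further: score merges 667 nm emission and signal to noise over triplicate slides.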 The following applies: small-molecule microarray binding, higher = more signal.
Chain of E3 ubiquitin-protein ligase XIAP (Homo sapiens) (P98170 whole entry, looked up): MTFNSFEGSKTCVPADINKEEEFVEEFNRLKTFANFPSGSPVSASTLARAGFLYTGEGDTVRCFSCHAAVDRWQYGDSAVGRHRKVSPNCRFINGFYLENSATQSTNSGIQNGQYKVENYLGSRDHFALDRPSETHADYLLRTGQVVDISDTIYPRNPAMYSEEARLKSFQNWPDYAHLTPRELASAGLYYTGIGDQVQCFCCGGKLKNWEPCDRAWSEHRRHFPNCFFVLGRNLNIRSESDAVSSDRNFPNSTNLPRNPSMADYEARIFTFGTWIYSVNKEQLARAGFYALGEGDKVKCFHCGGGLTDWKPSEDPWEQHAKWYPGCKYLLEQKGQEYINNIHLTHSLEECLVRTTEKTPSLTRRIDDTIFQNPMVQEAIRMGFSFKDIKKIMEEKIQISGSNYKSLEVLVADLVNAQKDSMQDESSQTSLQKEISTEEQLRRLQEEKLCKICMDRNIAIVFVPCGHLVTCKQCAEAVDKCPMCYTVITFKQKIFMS

Chain of Dihydroorotate dehydrogenase (quinone), mitochondrial (Plasmodium falciparum (isolate 3D7)) (Q08210 whole entry, looked up): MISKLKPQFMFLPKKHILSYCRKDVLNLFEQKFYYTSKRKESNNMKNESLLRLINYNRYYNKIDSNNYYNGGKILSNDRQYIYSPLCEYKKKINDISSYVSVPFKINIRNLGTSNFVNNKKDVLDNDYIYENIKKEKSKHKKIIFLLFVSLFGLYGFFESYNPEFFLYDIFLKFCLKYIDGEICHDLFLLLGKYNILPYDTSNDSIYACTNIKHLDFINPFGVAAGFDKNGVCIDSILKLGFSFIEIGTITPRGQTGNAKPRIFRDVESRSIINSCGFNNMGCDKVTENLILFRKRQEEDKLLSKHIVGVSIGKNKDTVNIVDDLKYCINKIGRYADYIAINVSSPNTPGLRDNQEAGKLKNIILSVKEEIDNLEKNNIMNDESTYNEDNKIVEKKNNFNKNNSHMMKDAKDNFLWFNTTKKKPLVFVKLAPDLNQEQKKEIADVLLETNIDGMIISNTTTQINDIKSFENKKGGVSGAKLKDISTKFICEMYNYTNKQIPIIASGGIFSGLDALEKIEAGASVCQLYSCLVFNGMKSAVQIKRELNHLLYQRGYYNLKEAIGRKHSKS

Take `CC(C)=CCCC(C)=CCON=C1C[C@@H](O)[C@@H](O)[C@@H]2[C@@H]3C(=O)N(C(C)(C)C)C(=O)[C@@H]3CC[C@H]12`: the z-score in assay [1] is -0.369; in assay [2], -0.352 (inactive); in assay [3], -0.274 (inactive); in assay [5] it was 0.152 (inactive); in [6], -0.264 (inactive); in assay [7] it was 0.27 (inactive). Further, the z-score is 0.612 (inactive) in assay [8] and -0.245 in assay [9]. In addition, the composite z-score in assay [4] was -0.108 (inactive); in assay [10] it was -0.172.
Turning to `CO[C@@H]1COC(=O)[C@@H]2CCCN2C(=O)[C@@H](C)COC(=O)CC=C[C@H]1C`, the z-score is 1.09 in [1]; 0.755 (inactive) in [2]; 0.468 (inactive) in assay [3]; -0.749 (inactive) in [5]; 0.0994 (inactive) in assay [6]; 0.207 (inactive) in [7]. The values for the z-score in assay [8] and in assay [9] were -0.179 (inactive) and 0.189, respectively. Also, the values for the composite z-score in [4] and in assay [10] were -0.385 (inactive) and -0.273, respectively.
Regarding `C[C@H]1COC(=O)[C@@H]2CCCN2C(=O)[C@@H](C)COC(=O)[C@H](Cc2ccccc2)NC1=O`, the z-score in [1] is 0.409; in [2], 0.0852 (inactive); in [3] it was -0.208 (inactive); in assay [5], -0.348 (inactive); in [6], -0.231 (inactive); in assay [7], 0.0861 (inactive). Also, the z-score in assay [8] is 0.503 (inactive); in [9] it was 0.586. Besides, the composite z-score in assay [4] is -0.926 (inactive); in [10] it was 1.05.
On to `CO[C@@H]1COC(=O)CC=C[C@H](C)[C@H](OC)COC(=O)[C@H](C)NC(=O)CC=C[C@H]1C`, for which the z-score in assay [1] was 0.774; in assay [2], -0.486 (inactive); in assay [3] it was 0.978 (inactive); in assay [5], -0.638 (inactive); in [6], -0.363 (inactive); in assay [7], 0.853 (inactive). Also, the results for the z-score in assay [8] and in assay [9] were -0.0907 (inactive) and 0.453, respectively. In addition, the composite z-score is -0.165 (inactive) in assay [4] and 0.0264 in assay [10].
On to `C#CCCCON=C1C[C@@H](O)[C@@H](O)[C@@H]2[C@@H]3C(=O)N(c4ccc(F)cc4F)C(=O)[C@@H]3CC[C@@H]12`, for which the z-score in assay [1] was 1.49; in assay [2], -0.652 (inactive); in [3], 0.225 (inactive); in assay [5] it was -1.25 (inactive); in assay [6] it was -1.07 (inactive); in [7] it was -0.0313 (inactive). Also, the z-score in [8] is -0.152 (inactive); in [9], 0.33. Also, the composite z-score was -0.278 (inactive) in assay [4] and -0.0786 in [10].
In the case of `COC(=O)CC=C[C@@H](C)[C@@H](C=NO[C@H](C)c1cn([C@H](CO)Cc2ccccc2)nn1)OC`, the z-score in assay [1] was 0.167; in assay [2] it was -0.285 (inactive); in assay [3] it was -0.242 (inactive); in assay [5] it was 0.368 (inactive); in assay [6] it was -0.212 (inactive); in assay [7], 0.0343 (inactive). Further, the z-score in assay [8] is -0.265 (inactive); in assay [9], 0.261. The composite z-score in assay [4] was -0.184 (inactive); in assay [10], -0.142.
For `COC(=O)[C@@H]1CC[C@H](C)[C@@H](c2ccc(C)cc2)N1C(=O)c1ccc(C=NO[C@H](C)c2cn([C@H](CO)Cc3ccccc3)nn2)cc1`, the z-score in assay [1] is -1.32; in assay [2] it was 0.0789 (inactive); in assay [3], 0.534 (inactive); in [5], -0.598 (inactive); in assay [6] it was 0.59 (inactive); in assay [7], -1.28 (inactive). For the same compound, the z-score in assay [8] is -1.03 (inactive); in assay [9], 0.641. In addition, the composite z-score was 0.271 (inactive) in assay [4] and -0.102 in assay [10].
As to `CC(=O)OC[C@H]1O[C@@H](ON=C(C)CCN2CCCc3nc(C)c(C)cc32)[C@H](OC(C)=O)[C@@H](OC(C)=O)[C@@H]1OC(C)=O`, the z-score in assay [1] was -0.288; in assay [2], 0.131 (inactive); in assay [3], 0.188 (inactive); in [5], -0.503 (inactive); in [6], -0.45 (inactive); in assay [7], -0.925 (inactive). For the same compound, the z-score in [8] was -1.26 (inactive); in assay [9] it was 0.529. Moreover, the composite z-score in [4] was -2.04 (inactive); in assay [10] it was -0.138.
For `CCOC(=O)[C@H](Cc1ccccc1)NC(=O)CCC1CC(OC(=O)NCc2cccc3ccccc23)CC2(CCCC(COC(=O)NCc3ccccc3)O2)O1` (stereo not given in full), the z-score is 0.466 in assay [1]; -2.55 (inactive) in assay [2]; 1.12 (inactive) in [3]; 0.709 (inactive) in [5]; -2.62 (inactive) in assay [6]; -0.964 (inactive) in assay [7]. Also, the z-score is -1.23 (inactive) in assay [8] and 1.03 in assay [9]. Besides, the composite z-score was -2.79 (inactive) in assay [4] and 0.171 in assay [10].
Turning to `CCCNC(=O)OC[C@H]1O[C@H](CCON=C(C)CCC(=O)OC[C@H]2O[C@H](c3ccccc3)C=C[C@@H]2Oc2ccc(OC)cc2)C=C[C@@H]1Oc1ccc(OC)cc1`, the z-score in assay [1] is 0.704; in assay [2], 0.195 (inactive); in [3] it was 0.205 (inactive); in [5] it was 0.0525 (inactive); in [6] it was 0.17 (inactive); in assay [7], 0.629 (inactive). Also, the z-score in [8] was 0.363 (inactive); in assay [9], 1.31. For the same compound, the results for the composite z-score in assay [4] and in [10] were -1.13 (inactive) and -0.171, respectively.
Take `CCOC(=O)CCN1C(=O)[C@H]2[C@H]3[C@H](O)[C@H](O)CC(=NNC(=O)OCc4ccccc4)[C@@H]3CC[C@H]2C1=O`: the z-score was -0.921 in [1]; 0.192 (inactive) in assay [2]; -0.931 (inactive) in [3]; -0.331 (inactive) in [5]; 0.116 (inactive) in assay [6]; 0.655 (inactive) in [7]. Besides, the z-score was 0.84 (inactive) in [8] and -0.663 in assay [9]. In addition, the composite z-score is 0.203 (inactive) in [4] and 0.154 in assay [10].

(Values after PubChem BioAssay.)
